# Hit rate of the full screen: of about 340,000 compounds, about 1,000 (0.29%) were called active. The list is a sample of the results. Potency and affinity values are given separately. Values without a mark were called inactive. No stated cut-off is given here; in the data, inconclusive means inhibition above about 29% without an active follow-up result; inactive means below that.
# Biological target: Genome polyprotein (Dengue virus type 2 (strain 16681-PDK53)) (UniProt P29991)
# Assay: Dengue-2 NS5 methyltransferase inhibitors, primary screen, biochemical, confirmation dose response (AID 588689)
# Conditions: Dengue-2 NS5 methyltransferase capping enzyme assay, at 25 µM, stronger effect = higher value
# Genome polyprotein (Dengue virus type 2 (strain 16681-PDK53)), sequence (P29991 whole entry, looked up): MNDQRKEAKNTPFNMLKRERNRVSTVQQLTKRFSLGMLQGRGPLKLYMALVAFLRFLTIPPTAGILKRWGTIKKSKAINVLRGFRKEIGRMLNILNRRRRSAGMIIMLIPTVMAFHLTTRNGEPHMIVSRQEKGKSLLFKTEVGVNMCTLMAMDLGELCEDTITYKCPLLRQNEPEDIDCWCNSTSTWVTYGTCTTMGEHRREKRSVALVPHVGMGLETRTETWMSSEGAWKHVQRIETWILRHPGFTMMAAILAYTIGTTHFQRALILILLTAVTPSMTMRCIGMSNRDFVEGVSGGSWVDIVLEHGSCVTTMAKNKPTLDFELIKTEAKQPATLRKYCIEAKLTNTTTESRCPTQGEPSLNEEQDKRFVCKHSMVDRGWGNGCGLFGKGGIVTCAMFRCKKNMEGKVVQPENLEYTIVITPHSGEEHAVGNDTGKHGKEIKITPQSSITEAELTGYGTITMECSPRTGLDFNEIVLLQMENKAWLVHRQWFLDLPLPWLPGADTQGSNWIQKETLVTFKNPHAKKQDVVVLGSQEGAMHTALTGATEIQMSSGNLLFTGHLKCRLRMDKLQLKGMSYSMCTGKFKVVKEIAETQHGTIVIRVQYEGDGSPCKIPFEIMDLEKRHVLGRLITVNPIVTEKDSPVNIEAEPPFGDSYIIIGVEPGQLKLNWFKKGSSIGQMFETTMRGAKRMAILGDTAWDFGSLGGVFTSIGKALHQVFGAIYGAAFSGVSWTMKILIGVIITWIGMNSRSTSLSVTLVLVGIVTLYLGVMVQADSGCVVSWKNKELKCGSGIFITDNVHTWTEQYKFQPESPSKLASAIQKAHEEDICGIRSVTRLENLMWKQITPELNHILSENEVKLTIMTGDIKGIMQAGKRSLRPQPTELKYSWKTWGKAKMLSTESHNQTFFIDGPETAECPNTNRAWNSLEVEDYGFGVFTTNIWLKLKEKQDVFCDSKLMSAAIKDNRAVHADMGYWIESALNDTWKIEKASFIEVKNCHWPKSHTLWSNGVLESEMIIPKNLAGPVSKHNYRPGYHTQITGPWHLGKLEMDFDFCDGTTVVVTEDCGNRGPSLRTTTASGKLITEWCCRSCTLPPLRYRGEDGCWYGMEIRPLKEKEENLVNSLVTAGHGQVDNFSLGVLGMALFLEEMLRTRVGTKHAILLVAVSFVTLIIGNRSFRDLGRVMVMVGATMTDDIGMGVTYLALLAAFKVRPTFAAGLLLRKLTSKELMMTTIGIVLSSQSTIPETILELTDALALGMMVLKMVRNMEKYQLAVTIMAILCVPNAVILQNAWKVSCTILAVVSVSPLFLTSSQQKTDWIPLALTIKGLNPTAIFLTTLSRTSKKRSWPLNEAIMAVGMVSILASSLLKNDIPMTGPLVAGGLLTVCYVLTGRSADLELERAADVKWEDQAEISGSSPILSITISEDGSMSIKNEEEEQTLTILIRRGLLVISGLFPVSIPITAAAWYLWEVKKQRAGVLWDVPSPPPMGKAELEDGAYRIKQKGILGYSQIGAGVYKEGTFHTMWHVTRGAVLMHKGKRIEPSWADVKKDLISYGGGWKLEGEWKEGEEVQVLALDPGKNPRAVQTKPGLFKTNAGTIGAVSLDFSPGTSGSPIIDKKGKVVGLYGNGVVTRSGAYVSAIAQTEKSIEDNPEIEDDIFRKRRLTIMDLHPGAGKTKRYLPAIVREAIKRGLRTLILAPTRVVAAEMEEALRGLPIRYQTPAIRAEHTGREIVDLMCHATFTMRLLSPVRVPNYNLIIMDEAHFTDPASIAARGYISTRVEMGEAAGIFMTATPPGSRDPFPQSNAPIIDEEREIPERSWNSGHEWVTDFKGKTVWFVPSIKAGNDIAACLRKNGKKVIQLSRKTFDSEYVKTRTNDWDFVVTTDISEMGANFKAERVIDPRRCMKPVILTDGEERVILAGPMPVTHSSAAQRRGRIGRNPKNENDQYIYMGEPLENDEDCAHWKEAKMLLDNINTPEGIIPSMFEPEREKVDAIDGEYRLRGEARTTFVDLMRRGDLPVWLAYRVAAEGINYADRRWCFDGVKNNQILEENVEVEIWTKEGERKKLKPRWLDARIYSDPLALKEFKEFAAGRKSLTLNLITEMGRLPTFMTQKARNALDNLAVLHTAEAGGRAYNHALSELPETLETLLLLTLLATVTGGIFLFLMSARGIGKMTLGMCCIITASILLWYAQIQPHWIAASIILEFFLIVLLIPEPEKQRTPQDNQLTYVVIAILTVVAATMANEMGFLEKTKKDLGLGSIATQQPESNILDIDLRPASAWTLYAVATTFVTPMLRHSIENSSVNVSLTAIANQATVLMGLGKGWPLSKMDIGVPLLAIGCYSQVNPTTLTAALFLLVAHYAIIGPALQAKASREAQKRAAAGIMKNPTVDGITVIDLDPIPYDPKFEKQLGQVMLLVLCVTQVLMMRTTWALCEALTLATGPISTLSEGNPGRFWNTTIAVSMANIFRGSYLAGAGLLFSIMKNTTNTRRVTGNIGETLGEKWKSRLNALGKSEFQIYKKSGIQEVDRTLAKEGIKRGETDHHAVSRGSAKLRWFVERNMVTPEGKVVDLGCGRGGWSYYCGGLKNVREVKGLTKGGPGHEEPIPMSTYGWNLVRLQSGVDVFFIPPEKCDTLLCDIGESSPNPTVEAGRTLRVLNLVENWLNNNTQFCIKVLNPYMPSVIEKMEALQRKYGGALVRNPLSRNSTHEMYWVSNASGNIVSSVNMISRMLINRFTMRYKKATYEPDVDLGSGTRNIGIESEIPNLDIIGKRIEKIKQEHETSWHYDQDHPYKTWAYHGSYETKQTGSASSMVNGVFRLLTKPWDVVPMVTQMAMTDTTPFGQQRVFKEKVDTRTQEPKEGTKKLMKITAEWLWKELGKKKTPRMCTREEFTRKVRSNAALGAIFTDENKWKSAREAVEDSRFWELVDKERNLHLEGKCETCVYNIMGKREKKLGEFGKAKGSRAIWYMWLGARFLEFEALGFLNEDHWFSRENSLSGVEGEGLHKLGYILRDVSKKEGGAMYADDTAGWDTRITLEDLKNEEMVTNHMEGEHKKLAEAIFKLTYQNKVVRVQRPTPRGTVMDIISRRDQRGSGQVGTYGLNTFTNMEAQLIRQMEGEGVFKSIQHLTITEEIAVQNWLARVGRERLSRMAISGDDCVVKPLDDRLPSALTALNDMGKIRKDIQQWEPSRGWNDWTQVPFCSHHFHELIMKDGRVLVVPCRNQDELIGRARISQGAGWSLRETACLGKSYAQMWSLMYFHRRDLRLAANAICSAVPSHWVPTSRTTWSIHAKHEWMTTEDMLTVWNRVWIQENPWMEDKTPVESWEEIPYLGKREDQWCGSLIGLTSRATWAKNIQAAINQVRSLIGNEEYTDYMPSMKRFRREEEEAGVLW
row,SMILES,inhibition
1,CC(=O)OCC1CCCC2=C(C)C(=O)CCC21COC(C)=O (stereo not given),3.29%
2,Cc1ccccc1NC(=O)NC1(C(=O)N2CCOCC2)CCCCC1,-3.7%
3,COc1ccc(CCn2c(=O)c3cccnc3n(Cc3ccc([N+](=O)[O-])cc3)c2=O)cc1OC,-7.08%
4,CCCCCC(=O)Nc1cc(S(=O)(=O)N2CCCCC2)ccc1N1CCCCC1,-6.48%
5,CCS(=O)(=O)c1ccc(O)c(NC(=O)CCCC(=O)O)c1,12.2%
6,Cc1ccc(N2CC(C(=O)OCc3nc(N)nc(Nc4ccccc4C)n3)CC2=O)cc1 (stereo not given),2.96%
7,CCCCC/C=C/C1=CC(=O)C[C@H](c2ccc(OC)cc2)C1,-0.8%
8,CC(C)C(NC(=O)C1CCC(C(C)(C)C)CC1)C(=O)NCCc1ccc(S(N)(=O)=O)cc1 (stereo not given),9.25%
9,O=C(/C=C/c1cccc([N+](=O)[O-])c1)NCCN1C(=O)S/C(=C\c2ccc(F)cc2)C1=O,5.26%
10,O=C(O)c1cccc(CN2C(=O)S/C(=C/c3ccccc3[N+](=O)[O-])C2=O)c1,28.5%
11,CCCCNC(C(=O)Nc1ccc([N+](=O)[O-])cc1Br)c1ccccc1 (stereo not given),1.47%
12,COc1ccc(C(=O)N2CCC(C(=O)Nc3ccc4c(c3)OCO4)CC2)cc1,-4.42%
13,O=C(NCc1ccc(F)cc1)C(=O)NCC1OCCN1S(=O)(=O)c1cc(F)ccc1F (stereo not given),6.59%
14,Cc1ccc([N+](=O)[O-])cc1NC(=O)C(C)NS(=O)(=O)c1ccc(F)cc1 (stereo not given),2.19%
15,COc1ccc(NC(=O)CCCc2nc3ccccc3c(=O)[nH]2)cc1Cl,6.22%
16,COC(=O)CCC(=O)OC1(C)C(=O)C=C2C=C(C3CC3)N(CCCOC(C)C)C=C2C1=O (stereo not given),7.22%
17,COC(=O)CCC(=O)OC1(C)C(=O)C2=CN(Cc3ccc(OC)cc3)C(c3ccc(OC)cc3)=CC2=C(Br)C1=O (stereo not given),17.2%
18,CCN(CC)CCCN1C=C2C(=O)C(C)(OC(=O)CCC(=O)OC)C(=O)C(Br)=C2C=C1c1ccc(OC)cc1 (stereo not given),8.8%
19,COC(=O)CCC(=O)OC1(C)C(=O)C=C2C=C(C3CC3)N(CC3CC3)C=C2C1=O (stereo not given),9.84%
20,COC(=O)CCC(=O)OC1(C)C(=O)C=C2C=C(C3CC3)N(Cc3ccc(OC)cc3)C=C2C1=O (stereo not given),17.3%
21,COC(=O)CCC(=O)OC1(C)C(=O)C=C2C=C(C3CC3)N(C3CCCCC3)C=C2C1=O (stereo not given),12.7%
22,COC(=O)CCC(=O)OC1(C)C(=O)C=C2C=C(C3CC3)N(C3CCCC3)C=C2C1=O (stereo not given),12.8%
23,COC(=O)CCC(=O)OC1(C)C(=O)C2=CN(CCc3c[nH]c4ccccc34)C(c3ccc(OC)cc3)=CC2=C(Br)C1=O (stereo not given),-2.45%

row,SMILES,inhibition
1,N#Cc1ccc(CN2CCN(C(=O)CCNS(=O)(=O)c3ccc(F)c(F)c3)CC2)cc1,-7.08%
2,O=C(CSc1ccc2c(c1)OCCO2)NCC1CCCO1 (stereo not given),-10.5%
3,O=c1c(-c2ccccc2)c(O)c2c(n1-c1ccccc1)CCCC2,-3.21%
4,O=C(O)c1ccc(-c2ccco2)n1Cc1ccccc1,4.75%
5,O=C(CN1CCN(Cc2ccc(F)cc2)CC1)Nc1ccccc1F,1.36%
6,CCN(C(=O)CSc1nc2ccccc2c(=O)n1CCOC)C1CCS(=O)(=O)C1 (stereo not given),1.48%
7,CC(C)c1cccc(-c2ccc3c(c2)S(=O)(=O)c2cccc(C(=O)NCc4ccccc4)c2C3=O)c1,-6.42%
8,CC(C)c1cccc(-c2ccc3c(c2)S(=O)(=O)c2cccc(C(=O)NC4CCCC4)c2C3=O)c1,-4.92%
9,O=C1c2ccc(-c3ccc(F)cc3OCc3ccccc3)cc2S(=O)(=O)c2cccc(C(=O)N3CCCC3)c21,8%
10,COc1ccc(NC(=O)c2cccc3c2C(=O)c2ccc(-c4ccc(F)cc4OCc4ccccc4)cc2S3(=O)=O)cc1,-0.7%
11,O=C(OCCN1CCCCC1)c1ccccc1Cl,7.44%
12,CN(CC(=O)Nc1cccc(F)c1)CC(=O)N1CCCCC1,6.98%
13,COc1ccc(CN2CC(C(=O)NCCC(C)C)CC2=O)cc1 (stereo not given),6.67%
14,CC(C)(C)C(=O)NCCCc1ccccc1,-0.68%
15,COc1cc(/C=C2/C(=O)NN(c3ccc(Cl)cc3)C2=O)ccc1OC(=O)c1ccco1,15.2%
16,CCOc1cc(/C=C2/C(=O)N(c3ccccc3)N=C2C)ccc1OC(=O)c1ccco1,19.1%
17,CCOc1cc(/C=C2/NC(=O)NC2=O)cc([N+](=O)[O-])c1O,22.9%
18,CCOc1cc(/C=C2\NC(=O)NC2=O)cc([N+](=O)[O-])c1O,71.9%
19,COc1cc(/C=C2\C(=N)N3N=C(S(C)(=O)=O)SC3=NC2=O)ccc1OC(=O)c1ccco1,-59.7%
20,COc1cc(/C=C2\C(=O)NN(c3ccc(C)cc3)C2=O)cc([N+](=O)[O-])c1O,17.9%
21,COc1cc(/C=C2\C(=O)NN(c3ccccc3)C2=O)cc([N+](=O)[O-])c1O,26.6%
22,COc1cc(/C=C2/C(=O)NN(c3cccc(F)c3)C2=O)ccc1OC(=O)c1ccco1,23%

# Reference: PubChem BioAssay AID588689 (Southern Research Specialized Biocontainment Screening …, 2011)
